Laboratory results taken from PubChem BioAssay AID651965 (National Center for Advancing Translational Sciences (NCATS), 2013).
The whole screen tested about 340,000 compounds, of which about 6,400 (1.9%) were called active. Roughly 4% stayed inconclusive and do not appear here. Calls come from the whole dose curve; as a rule, active = well fitted falling curve with a large enough effect; inconclusive = small, poorly fitted or top-dose-only effect; inactive = no such curve, though single readings can be large or run the other way. Shown is part of a subset that was picked to be rich in actives.

target: ATP-dependent Clp protease proteolytic subunit (Bacillus subtilis (strain 168)) (UniProt P80244); test: qHTS Assay for Activators of ClpP; note: the source files actives as falling curves though it sought activators and does not explain the sign; nearly all actives have a fitted effect of over 65% in size; details: purified B. subtilis ClpP, FRET peptide cleavage, 20 min; series mostly up to 57.5 µM
How it was run: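 FRET quenching reversal measured ClpP activation: 10 microg/mL B. subtilis ClpP at pH 8 with the FRET-FV decapeptide, read at 430 nm after 320 nm excitation. The 20-min minus 0-min signal was scaled between DMSO/no-enzyme wells and ADEP (5.8 microM final).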
Potency is the fitted concentration of half-maximal effect.

Chain of ATP-dependent Clp protease proteolytic subunit (Bacillus subtilis (strain 168)) (P80244 whole entry, looked up): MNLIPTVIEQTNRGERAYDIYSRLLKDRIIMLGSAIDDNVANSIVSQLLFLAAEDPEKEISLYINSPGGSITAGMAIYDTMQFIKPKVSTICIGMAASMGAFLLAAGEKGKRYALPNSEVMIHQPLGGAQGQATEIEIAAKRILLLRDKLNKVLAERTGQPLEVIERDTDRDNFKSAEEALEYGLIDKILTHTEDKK

Potency, inactive:
Cc1cccnc1C(NC(=O)C1CCN(Cc2ccc(Cl)c(Cl)c2)CC1)c1ccc(Cl)cc1 (stereo not drawn)
CC1CN(C(=O)c2cccc(NS(=O)(=O)c3ccc(Br)cc3)c2)CC(C)O1 (stereo not drawn)
CCc1nc2c(OCc3cccc(OC)c3)cccn2c1N(C)C(=O)C(C)C
Cc1cc(OC(C)C(=O)NC2CC(C)(C)NC(C)(C)C2)c2c(C)cc(=O)oc2c1 (stereo not drawn)
Cc1nc(SCC(=O)NC2CCCCC2C)c(C#N)c(C)c1C (stereo not drawn)
COc1cccc(C(NC(C)=O)c2nc(-c3ccccc3OC)cs2)c1 (stereo not drawn)
C#Cc1ccc(NC(=O)C2(C)CCN2C(=O)Cc2ccc(-c3ccccc3)cc2)cc1 (stereo not drawn)
Cn1c(CNC(=O)C(C)(C)C)nc2ccccc21
COc1cc(/C=C/C(=O)O)cc(S(=O)(=O)Nc2ccccc2SC)c1OC
O=C(c1ccc(Cl)cc1)n1cnc2ccccc21
CCN(CC(=O)Nc1ccccc1OC)C(=O)Cn1cnc2ccccc2c1=O
CCCNC(=O)c1cc(C2CCCN(C(=O)c3ccc4c(c3)CCO4)C2)on1 (stereo not drawn)
CC1(C(=O)NS(=O)(=O)c2ccccc2Cl)CCN1C(=O)c1cccc(F)c1 (stereo not drawn)
NC(=O)c1ccc(Nc2ccc3nonc3c2[N+](=O)[O-])cc1
COCCNc1nc(Nc2ccccc2Cl)c2sc(-c3ccccc3)cc2n1
CC(C)Oc1ccc(CN2CCC2(C)C(=O)NCc2ccc(C(F)(F)F)cc2)cc1 (stereo not drawn)
COC(=O)c1ccc2nc(-c3ccc(C)cc3)c(Cc3ccc(OC)cc3C)n2c1
COc1ccccc1N1CCN(CCCCOc2ccc(F)cc2)CC1
CC(C)NC(=O)c1nn(-c2ccccc2F)nc1CO
COc1ccc(C(=O)NC(C)CCc2ccccc2)c(OC)c1 (stereo not drawn)
COCCn1c(SCC(=O)Nc2ccc(F)cc2F)nc2c(c1=O)SCC2
CC1CCCN(c2nc3c(S(=O)(=O)c4ccc(C(C)C)cc4)nnn3c3ccsc23)C1 (stereo not drawn)
O=C(Cc1ccccc1)Nc1sc2c(c1C(=O)Nc1ccc(Br)cc1)CCC2
O=[N+]([O-])c1cccc2ncccc12
CN(C)C1CN(Cc2cn(Cc3ccccc3)nn2)S(=O)(=O)C1 (stereo not drawn)
C=C1C(=O)OC2C1CCC(C)=CCCC1(C)OC21 (stereo not drawn)
C[C@@H]1CN([C@@H](C)CO)C(=O)CCCn2nncc2CO[C@H]1CN(C)Cc1ccc(C(F)(F)F)cc1
CC(C)C1CC2=C(C(=O)OC(C)(C)O2)C(c2ccc(F)cc2)O1 (stereo not drawn)
OC(c1ccccc1)(c1ccccc1)C1CCN(CCCOc2ccccc2)CC1
CC(C)c1ccc(OCC(O)CN2CCN(c3ccccn3)CC2)cc1 (stereo not drawn)
CCOC(=O)[C@]12CCC=C1N(Cc1ccco1)C(=O)[C@H](CC(=O)NCc1cccc(C(F)(F)F)c1)C2
O=C(OC1CC2CC1[C@H]1CCCCN1C2=O)N1CCOCC1 (stereo partly drawn)
CC1CC(C)CN(c2oc(-c3ccc(OCc4ccc(Cl)cc4)cc3)nc2C#N)C1 (stereo not drawn)
O=C(Nc1ccc(Cl)cc1)c1cnn2c1NC(=C1CC1)C=C2C(F)F
Nc1nc2c(Br)ccc(Br)c2cc1C(=O)NCCc1ccccc1
Cc1cc(Nc2ccc(C)c(C)c2)n2ncnc2n1
C=CCC[C@@H](CCCCC)OC(=O)/C=C/[C@@H](O)[C@H](O)C[C@H](O)CC=C
CCOC(=O)c1cc2cc(OC)ccc2n1C1CCN(C)CC1
Cc1cc([N+](=O)[O-])ccc1NC(=O)C1CCCO1 (stereo not drawn)
NC(c1ccccc1)c1csc(NC(=O)Nc2cccc(C(F)(F)F)c2)n1 (stereo not drawn)
Cc1ccccc1-c1csc(C(O)c2cccc(Cl)c2)n1 (stereo not drawn)
CCn1c2ccccc2c2cc(NC(=O)COC(=O)c3ccccc3Br)ccc21
Cc1ccc(Sc2ccc(NC(=O)c3ccc(F)cc3)cc2C#N)cc1
COc1ccc(C(O)C(O)(C(=O)OC(C)C)c2ccc(C)cc2)cc1 (stereo not drawn)
CC1(C(=O)NS(=O)(=O)c2cccc(F)c2)CCN1C(=O)c1cccc2ccccc12 (stereo not drawn)
Cc1nc2cccnc2nc1C
COc1ccc(NC(=O)c2cc(-c3ccc(C)o3)nc3ccccc23)cc1
Cc1ccc(S(=O)(=O)N[C@H]2CCC[C@@H]2O)cc1
CCOC(=O)[C@]12CCCC=C1N(CCC1=CCCCC1)C(=O)[C@H](CC(=O)NCCCOC)C2

Potency, active:
COC(=O)c1c(NC(=O)c2cccs2)sc2c1CCCC2 35.5 µM
COc1ccc(CCNc2cc(C)nc3c(-c4ccc(Cl)cc4)c(C)nn23)cc1OC 28.2 µM
CCOc1ccc(NS(=O)(=O)c2ccc(C(=O)NC3CCN(Cc4ccccc4)CC3)cc2)cc1 28.2 µM
COCCN(CCOC)c1nc(N)c2c(N)nc3c(c2c1C#N)CC(=O)N3Cc1ccc(Cl)cc1 3.16 µM
CC(C)c1nc(N2CCOCC2)c(C#N)c2c1COC(C)(C)C2 15.8 µM
CC1(C)CC(=O)c2cc(OCC(=O)NCC3CCCO3)ccc2O1 (stereo not drawn) 11.2 µM
O=C(COc1ccc2c3c(c(=O)oc2c1)CCC3)NC1CCCCC1 14.1 µM
O=C(Cn1c(-c2cccs2)cc2ccccc21)NCCc1ccc(Cl)cc1 20 µM
CC(C)(C)c1cc(=O)n2c(nc3ccccc32)[nH]1 15.8 µM
CCSc1nc(-c2ccc(OC)cc2)cc(-c2ccc(OC)cc2)c1C#N 22.4 µM
O=C(Oc1cccnc1)c1cc2ccccc2oc1=O 28.2 µM
CC(C)c1ccc(OCC(O)Cn2cnc3ccccc32)cc1 (stereo not drawn) 28.2 µM
COc1ccc(CCNC(=O)c2cc3cccc4c3n2CC(C)S4)c(OC)c1OC (stereo not drawn) 31.6 µM
O=C(NCCCO)c1nn(-c2ccc(Cl)cc2)nc1CO 14.1 µM
